Measured values as given in ChEMBL document CHEMBL3433997, “St. Jude Leishmania screening dataset” (2016).

Tests used:
Assay type in all cases: functional
[1] = target: Solute carrier family 2, facilitated glucose transporter member 1 (Homo sapiens) (UniProt P11166); test: ST_JUDE_LEISH: Cytotoxicity at 2uM final concentration against transgenic Leishmania Mexicana promastigotes LmGLUT1 that are glucose transport deficient and complemented with the human glucose transporter GLUT1. Activity is measured by DNA content using SYBR green in vitro
[2] = target: Hexose transporter 1 (Plasmodium falciparum) (UniProt O97467); test: ST_JUDE_LEISH: Cytotoxicity at 2uM final concentration against transgenic Leishmania Mexicana promastigotes LmPfHT that are glucose transport deficient and complemented with the Plasmodium falciparum hexose transporter. Activity is measured by DNA content using SYBR green in vitro
[3] = target: Glucose transporter (Leishmania mexicana) (UniProt O61059); test: ST_JUDE_LEISH: Cytotoxicity at 2uM final concentration against transgenic Leishmania Mexicana promastigotes LmGT2 that are glucose transport deficient and complemented with the L. Mexicana glucose transporter 2. Activity is measured by DNA content using SYBR green in vitro

Chain of Solute carrier family 2, facilitated glucose transporter member 1 (Homo sapiens) (P11166 whole entry): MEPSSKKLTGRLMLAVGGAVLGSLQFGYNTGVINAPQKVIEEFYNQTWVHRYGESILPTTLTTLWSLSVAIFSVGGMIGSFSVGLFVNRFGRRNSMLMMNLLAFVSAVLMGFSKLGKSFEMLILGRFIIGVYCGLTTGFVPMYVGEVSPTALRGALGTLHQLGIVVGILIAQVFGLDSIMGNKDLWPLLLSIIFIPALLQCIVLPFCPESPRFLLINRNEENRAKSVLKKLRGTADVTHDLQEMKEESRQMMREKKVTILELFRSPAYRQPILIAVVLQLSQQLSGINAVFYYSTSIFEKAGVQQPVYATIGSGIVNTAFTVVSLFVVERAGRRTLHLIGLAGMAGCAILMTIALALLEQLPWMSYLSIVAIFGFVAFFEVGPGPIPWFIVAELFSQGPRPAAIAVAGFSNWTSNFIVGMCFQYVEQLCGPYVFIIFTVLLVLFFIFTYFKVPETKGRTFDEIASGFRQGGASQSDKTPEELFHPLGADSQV

Cc1ccc(N(CCC(=N)N)Cc2ccccc2)cc1
inhibition [1]: 8.97% | inhibition [2]: 3.59% | inhibition [3]: 4.68%

Cc1cccc2nc(-c3cccc(-c4cccc(NC(=O)CC5NC(=O)c6ccccc65)c4)c3)[nH]c12 (stereo unspecified)
inhibition [1]: 0.82% | inhibition [2]: 1.34% | inhibition [3]: 3.21%

Cc1nc(-c2nc(NCc3ccc4c(c3)OCO4)ncc2-c2ccsc2)sc1C
inhibition [1]: -0.05% | inhibition [2]: -0.48% | inhibition [3]: 0.68%

CC1(C)NC(N)=NC(=N)N1OCCCOc1c(Cl)cc(Cl)cc1Cl
inhibition [1]: -1.14% | inhibition [2]: 0.14% | inhibition [3]: -2.41%

N#Cc1ccc(-c2ccc(C(=O)NCCCCN3CCC(c4cn(CCCO)c5ccccc45)CC3)cc2)cc1
inhibition [1]: 2% | inhibition [2]: 1.61% | inhibition [3]: 1.21%

Cc1ccc(NC(=O)NC2CCN(c3ccnc4cc(Cl)ccc34)C2)cc1 (stereo unspecified)
inhibition [1]: 0.94% | inhibition [2]: 4.46% | inhibition [3]: 2.34%

O=C(Cc1ccc(-n2cnnn2)cc1)N(Cc1cncn1Cc1cccc(C(F)(F)F)c1)CC1CC1
inhibition [1]: -1.26% | inhibition [2]: -1.38% | inhibition [3]: 1.66%

N#Cc1ccc(N2CCN(Cc3ccc(-c4ccc(-c5nc6cc(C(F)(F)F)ccc6[nH]5)cc4)cc3)CC2)nc1
inhibition [1]: 2.63% | inhibition [2]: 4.69% | inhibition [3]: 1.55%

COc1cc(NCC(C)CNCc2cn(Cc3ccccc3)c3ccccc23)nc2ccccc12 (stereo unspecified)
inhibition [1]: 3.78% | inhibition [2]: 6.19% | inhibition [3]: 6.44%

O=C(NCCCCCN1CCC(c2c[nH]c3ccccc23)CC1)c1ccc(Cl)c(Cl)c1
inhibition [1]: 2.42% | inhibition [2]: 4.92% | inhibition [3]: 2.52%

CC(=O)c1cccc(S(=O)(=O)NCCCNc2nc3cc(C)cc(C)c3cc2C#N)c1
inhibition [1]: -0.68% | inhibition [2]: 1.78% | inhibition [3]: -1.77%

Cc1cc(=NN=Cc2ccccn2)c2cc(C(F)(F)F)ccc2[nH]1
inhibition [1]: -0.43% | inhibition [2]: -1.03% | inhibition [3]: -1.17%
